This is an account of results in PubChem BioAssay AID463173 (ICCB-Longwood Screening Facility, Harvard Medical School, 2010).

SMILES strings stand for the structures. About 4,300 (8.3%) of roughly 52,000 compounds were called active. This is one part of a sample in which actives are shown more often than they occur. A number with no mark means an inactive call. No stated cut-off is given here; in the data, active means survival mostly below about 52% (no sharp cut-off); inactive means mostly above about 56%.

The subject of this assay is DeltatarO mutant. The assay is described as follows: growth inhibition of S. aureus wild type versus tarO mutant, primary screen, teichoic acid synthesis inhibitors, RN4220, OD600 (AID 463173). The following applies: OD600, 18 h, active compounds read low, screened at 18.75 µg/mL (by protocol).
With `O=C(NCc1ccccc1)c1cc2ccc3cccnc3c2[nH]1`, the survival was 80%.
As for `Cc1ccc(CNC(=O)CCN2C(=O)COc3ccc(C)cc32)cc1`, the survival is 50% (active).
For the molecule `CC(C)CCOc1ccc(Cn2c(=O)oc3ccccc32)cc1`, the survival was 127%.
Turning to `CCCOC(=O)c1ccc(Cn2nnc3sc4c(c3c2=O)CCC(C)C4)cc1` (stereo unspecified), the survival was 79%.
Consider `CCn1c2c(c(=O)n3ncc(C(=O)Nc4ccc(OC(F)(F)F)cc4)c13)CN(Cc1ccc(OC)cc1)CC2`, for which the survival was 94%.
As for `O=C(CSc1nc2ccsc2c(=O)n1-c1ccc(Br)cc1)NCc1ccccc1`, the survival was 73%.
Take `COc1ccc(NC(=O)c2csc3c2CCCCC3)cc1`: the survival is 70%.
For the molecule `O=C(CSc1c2c(nc3ccc(Cl)cc13)CCCC2)NCc1ccccc1Cl`, the survival was 119%.
On to `CCCN1CCN(CCCNC(=O)c2cc3c(Cl)nc4ccccc4c3s2)CC1`, for which the survival is 116%.
As to `Cc1ccccc1CNC(=O)c1cc2cc(S(=O)(=O)N3CCCCC3)ccc2n1C`, the survival was 102%.
For `Cc1ccc(-n2c(SCC(N)=O)nc3c(oc4ccccc43)c2=O)cc1`, the survival was 69%.
Regarding `COc1ccc(-c2onc(C)c2C)cc1S(=O)(=O)NCCc1ccccc1`, the survival is 90%.
As for `COc1ccc(-c2cc(C(=O)OC(C)C(=O)c3ccccc3)c3cccc(Cl)c3n2)cc1` (stereo unspecified), the figure is 76%.
For the molecule `COc1ccc(S(=O)(=O)Nc2cccc(-c3ccc(N4CCCCCC4)nn3)c2)c(OC)c1`, the survival is 74%.
`Cc1nc2cc3ccccc3cc2c(=O)[nH]1`: the survival was 47% (active).
Take `Cc1ccc(CNC(=O)c2cc3c(s2)-c2ccccc2SC3)cc1`: the survival is 94%.
Take `COc1cccc(NC(=O)C(=O)NCC(c2cccnc2)N2CCN(c3ccccc3)CC2)c1` (stereo unspecified): the survival is 97%.
As for `N#Cc1ccc(C(=O)N2CCN(c3nc4ccc(F)cc4s3)CC2)cc1`, the figure is 72%.
As for `Cc1cc(Cl)ccc1OCCSc1nnc(-c2cccs2)o1`, the figure is 37% (active); as for `COC(=O)c1ccccc1NC(=O)Cn1c(=O)cc(-c2ccccc2)c2c(C)nn(C)c21`, 89%; as for `Cc1c(C#N)c2ccccc2n1CC(=O)NC1CCCCCC1`, 72%.
Regarding `CC(C)c1ccc(NC(=O)C2CCN(S(=O)(=O)c3ccc(Br)s3)CC2)cc1`, the survival was 73%.
Turning to `COCCN(Cc1ccco1)C(=O)c1cc2c(Cl)nc3ccc(C)cc3c2s1`, the survival is 92%.
As for `CCOC(=O)c1cccc(NC(=O)Cc2ccc(NC(=O)N3CCCCc4ccccc43)cc2)c1`, the figure is 76%; as for `CCOC(=O)c1ccc(N2C(=O)c3[nH]nc(-c4ccccc4)c3C2c2cccs2)cc1` (stereo unspecified), 123%.
Consider `CCOc1ccc(OCc2ccc(C(=O)Nc3cc(OC)c(OC)c(OC)c3)o2)cc1`, for which the survival is 54% (active).
Consider `COc1ccccc1OCCCn1c(-c2ccc(Cl)cc2)nc2ccccc2c1=O`, for which the survival is 29% (active).
`COc1ccc(NC(=O)Cn2c(=O)oc3cc(S(=O)(=O)N4CCCCC4C)ccc32)cc1` (stereo unspecified): the survival is 47% (active).
In the case of `O=C(Nc1ccccc1-c1nc2ccccc2s1)c1ccc(F)cc1`, the survival was 81%.
Consider `CCOc1ccccc1NC(=O)N1CCN(S(=O)(=O)c2ccc3c(ccn3C)c2)CC1`, for which the survival is 76%.
For the molecule `Cc1ccc2c(=O)cc(C(=O)Nc3cccc(Cl)c3C)oc2c1C`, the survival is 54%.
As for `Cc1ccc2c(c1)c1c(c(=O)n(-c3ccccc3C)c(=O)n1Cc1ccccc1F)n2C`, the figure is 73%; as for `COc1cccc(NC(=O)CSc2nc3ccc(NC(=O)c4cccs4)cc3s2)c1`, 65%; as for `COc1ccc(S(=O)(=O)NCCc2sc3nc(-c4ccc(C)cc4)nn3c2C)cc1F`, 72%.
For the molecule `Cc1cccc(-c2noc(-c3cc(C(C)C)[nH]n3)n2)c1`, the survival was 97%.
For the molecule `Cc1ccc(CSc2ncc(Cl)c(C(=O)Oc3ccc(F)cc3)n2)cc1`, the survival is 77%.
The result for `CCCn1c(N2CCN(Cc3ccc(Cl)cc3)CC2)nc2ccccc21` reads 91%; that for `CCOC(=O)c1sc2ccccc2c1S(=O)(=O)NCc1ccc(F)cc1`, 94%.
For the molecule `Cn1c(SCC(=O)N2CCOCC2)ncc(C(=O)Nc2ccc(F)cc2)c1=O`, the survival was 87%.
The result for `C=CCc1cccc2cc(C(=O)NCCc3c(C)[nH]c4c(C)cccc34)c(=O)oc12` reads 48%; that for `COc1cccc(CNC(=O)c2cc3c(-c4ccccc4F)nn(C)c3s2)c1`, 59%; that for `Cc1ccc(C)c(CN2CCCN(Cc3ccc(F)cc3)S2(=O)=O)c1`, -5% (active).
Regarding `Cc1ccc(C)c(Cn2c(=O)cc(C)c3c(C)nn(C)c32)c1`, the survival was 91%.
In the case of `O=C(Nc1cc(-c2nc3ccccc3s2)ccc1Cl)c1cc2ccccc2o1`, the survival was 105%.
`CCN(C(=O)c1cc2c(Cl)nc3ccccc3c2s1)c1cccc(Cl)c1`: the survival was 60%.
Regarding `Cc1cc2cc(CCNS(=O)(=O)c3ccc(Br)cc3)c(=O)[nH]c2cc1C`, the survival was 48%.
Regarding `COC(=O)c1ccccc1NC(=O)N(Cc1ccc(C)cc1)Cc1cccn1-c1nnc(N2CCCC2=O)s1`, the survival was 123%.
Regarding `COc1ccc(N2CCN(C(=O)c3cc(-c4ccc(C)c(F)c4)on3)CC2)cc1`, the survival was 92%.
As to `Cn1c(C(=O)NCc2ccc(F)cc2)cc2cc(S(=O)(=O)N3CCCCC3)ccc21`, the survival is 126%.
As for `O=C(NCC(c1ccco1)S(=O)(=O)c1cccs1)c1ccccc1` (stereo unspecified), the survival is 63%.
Consider `COc1cc(/C=C/c2nc3cc(Cl)ccc3c(=O)n2-c2cccc(C(F)(F)F)c2)cc(OC)c1OC`, for which the survival is 96%.
Consider `O=C(Nc1cc(C(F)(F)F)ccc1Cl)c1noc2c1CCCCC2`, for which the survival was 82%.
For the molecule `CCCn1c(SCC(O)c2ccccc2)nc2ccccc21` (stereo unspecified), the survival is 86%.
For the molecule `Nc1ncnc2sc3c(c12)CCCC3`, the survival was 57%.
Consider `O=C(CSc1c2c(nc3cc(Cl)ccc13)CCCC2)NCc1ccccc1Cl`, for which the survival was 75%.
With `Clc1ccc(CCNC(c2nnc(-c3ccccc3)o2)c2ccccc2Cl)cc1` (stereo unspecified), the survival is -3% (active).
As for `Cc1cc(Nc2cc(Cl)ccc2C)n2nc(Cc3ccccc3)nc2n1`, the figure is 50%; as for `CCc1cccc(CC)c1NC(=O)c1c(C)oc2ccc(O)c(CN3CCOCC3)c12`, 90%; as for `Cc1ccc(CNC(=O)c2cc3sccc3n2Cc2ccc(F)cc2)cc1`, 83%.
Regarding `Cc1cccc(NC(=O)C2CCCN(S(=O)(=O)c3cccc4nonc34)C2)c1` (stereo unspecified), the survival is 92%.
Turning to `O=C(NCCc1ccccc1)c1ccc2c(c1)N(Cc1ccc(Cl)cc1)C(=O)c1ccccc1S2(=O)=O`, the survival was 89%.
Consider `CCOC(=O)c1sc(NC(=O)C2c3ccccc3Oc3ccccc32)c(C(=O)OCC)c1C`, for which the survival was 124%.
Regarding `COc1ccc(NC(=O)C2Cc3ccccc3CN2S(=O)(=O)c2ccccc2)cc1OC` (stereo unspecified), the survival was 94%.
As for `Cc1cc(C)cc(NC(=O)CN2C(=O)c3ccccc3Sc3ccc(C(=O)N4CCOCC4)cc32)c1`, the survival is 89%.
`Cn1cnc2c(=O)oc3ccc(S(=O)(=O)N4CCN(c5cccc(Cl)c5)CC4)cc3c21`: the survival is -5% (active).
Turning to `Cc1ccc(CCNC(=O)c2c(C)oc3nc(C)nc(N4CCOCC4)c23)cc1`, the survival is 106%.
On to `COc1ccccc1NC(=O)NC1(C(=O)N2CCCCC2)CCCCC1`, for which the survival was 85%.
As for `COc1ccc(CNC(=O)c2cnc3sc(N4CCCC4)nn3c2=O)c(OC)c1`, the figure is 70%; as for `COc1ccc(-c2noc(-c3ccccc3NC(=O)c3cc(OC)c(OC)c(OC)c3)n2)cc1`, 34% (active); as for `O=C(CNS(=O)(=O)c1ccc(Br)s1)N1CCN(c2ccccc2F)CC1`, 36% (active).
On to `COC(=O)c1cc2oc(C)cc2n1Cc1ccccc1Cl`, for which the survival was -8% (active).
On to `O=[N+]([O-])c1cc(-c2nc(-c3ccccn3)no2)ccc1NCc1ccccc1`, for which the survival was 39% (active).
Take `O=C(Cn1nc(-c2ccc(Cl)cc2)ccc1=O)NCc1ccccc1Cl`: the survival is 70%.
`N#Cc1ccc2c(c1)nc1c3cccc4cccc(c(=O)n21)c43`: the survival was 72%.
As for `Cc1cccc(N2CCN(C(=O)Cn3cnc4sc(C)c(S(=O)(=O)N5CCN(c6ncccn6)CC5)c4c3=O)CC2C)c1` (stereo unspecified), the survival was 67% (active).
Consider `Cc1ccc(CNC(=O)c2cc3ccc4cccnc4c3[nH]2)cc1`, for which the survival was 32% (active).
For `Cc1ccc(S(=O)(=O)Nc2cc3c(cc2N2CCOCC2)n(C)c(=O)n3C)cc1`, the survival was 90%.
Turning to `O=C(CCn1c(=O)oc2ccccc21)n1c(=O)oc2ccccc21`, the survival was 108%.
As to `CCCCSc1nc(-c2ccc(OC)cc2)ccc1C#N`, the survival was 52%.
As for `CCCCNc1nc2c(S(=O)(=O)c3ccc(C)cc3)nnn2c2ccsc12`, the survival is 114%.
Turning to `O=C(CC(c1cccs1)N1Cc2ccccc2C1=O)Nc1ccc(Cl)cc1` (stereo unspecified), the survival was 131%.
Turning to `CCOc1ccc(N2CC(NC(=O)c3ccc(S(=O)(=O)N4CCOCC4)cc3)CC2=O)cc1` (stereo unspecified), the survival is 47% (active).
As for `Cc1ccc(C(=O)Nc2c(-c3ccccc3)nc3ccccn23)cc1`, the survival was 40% (active).
Take `Cc1ccc(S(=O)(=O)c2cn(CC(=O)Nc3ccc(Cl)cc3)c3ccc(F)cc3c2=O)cc1C`: the survival was 53%.
As for `CC(C)Cn1c(C2CC(=O)N(c3ccccc3Cl)C2)nc2ccccc21` (stereo unspecified), the survival was 101%.
As for `Cc1ccc(NC(=O)CSc2ccc(-c3cccs3)nn2)cc1Cl`, the figure is 111%; as for `CCCCc1nc2ccccc2n1CC(=O)N(COCC)c1c(C)cccc1CC`, -12% (active).
Consider `COc1ccc(C(=O)Nc2ccccc2C(=O)Nc2ccccn2)cc1`, for which the survival is 94%.
For `O=C(Nc1nc2n(n1)C(c1ccc(F)cc1)C=C(c1ccccc1)N2)c1ccc(Cl)cc1` (stereo unspecified), the survival was 48%.
For the molecule `COc1cc(C)c(S(=O)(=O)N2CCCC(C)C2)cc1C` (stereo unspecified), the survival is 81%.
As for `Cc1ccc(Sc2c(C)nn(C(=O)COc3ccccc3Br)c2C)cc1`, the survival was 88%.
